Experimental data as given in PubChem BioAssay AID1159506 (National Center for Advancing Translational Sciences (NCATS), 2015).
In all, about 59,000 sequences were measured (the read-out: median about -0.00055, lowest 2% from about -2 on). Only a selection was taken, and the lowest values are over-represented in it overall.

assay: Identification of proteins required for the processing of the EWS-FLI1 nascent transcript; details: TC32 Ewing sarcoma NR0B1-luc vs CMV-luc (EWS-FLI1 target promoter against control promoter), 48 h; screened at 20 nM (by protocol);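 also: robust z of luciferase light less the median z of siRNAs with the same seed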
How it was run: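 TC32 Ewing sarcoma cells carrying NR0B1-promoter or CMV-promoter luciferase reporters were reverse-transfected with single siRNAs at 20 nM, three per gene genome-wide. Luminescence was read after 48 h and normalized to non-targeting controls.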

Sequence	seed-corrected z-score
UUCGAUGAAGAAACUCUGC against DOCK11	0.27
UAACACUUUCAUUCCUGUC against FAM86B1	-1.15
UAUUUGUAGCCCAAGAAGG against YIF1B	0.101
UAACUUAGAAUUCCAUUUU against DMRTA2	0.067
AGUUUCUCAAUGUCUGGGC against PAGR1	-3.83
UUCCUCUUCACCACGGUGU against CNNM3	-0.123
UACGCUCCAACCAUCAUAG against KIAA0368	-0.0559
UAUGGGUUUGUUAAAAGGC against FUT6	-0.26
AUUUCUUUCAUAGUCACCG against RASL11B	-0.122
UUCAGUUUAAAAUCGUUUC against CENPL	0.133
AGUUGAAUAAGAAAGUACC against MTM1	1.55
UUGUUGACCAUAGCUACUC against EWSR1	-4.01
UGACGAAUCCCUGCUAUAG against TDRD5	-0.0697
UCUGUAGUCAGUUUGGUUG against LDB1	-0.7
AACUAAACCAGCUCGCUUC against LRRC8C	2.39
UGUUCUAUUUCACUUACUC against ZBTB26	-0.568
UUACGGACAUCCGAUCUUC against DPYS	-0.0377
AAAUGUCUUAGGGAUUGGG against ITPRIPL1	-2.1
UGAGUUUCAUCAUAGUCUG against BMX	-4.87
UAAAGAGUAAAGGUCUUCC against ZNF540	0.799
UUCGAGCUUUCUUAUGUCC against SLC12A6	-0.303
CAAGUCAUGCCAGCACUGG against LOC645852	0.383

Sequence	seed-corrected z-score
UCCAUGAGCGCAAUCAUGC against CAPN3	0.116
UUUUCUACAGCUCUCACUC against CREB3	-2.05
UUGUUGUAAAGCACGAUGU against CHRNB4	-0.439
UUCGCUGACUCUGUAACCC against CACNB4	-0.0786
AAGGGUAUUGGGAUUGAGC against MAP3K13	0.023
UUGACGGUAAUAUCUGUCC against SMU1	-3.14
UCCUUUAACAACAAGUUGU against IL10	-0.0724
AGACUUGCGAACAUGAUUC against CGGBP1	0.518
UCUCGUAUGAUAUAAUCUC against HCN1	0.749
AAACGUACCUUGUCAUUCC against TXK	-0.645
UUACUAGUAAUGGACCCGC against YTHDF2	1.05
AUACUUGACAUCACCAACC against CDKL2	-0.981
UCUAGACCUAUGGACAGUC against WDFY2	-0.0809
UUUUGUCCCGGAACAUGCG against BCR	-0.22
UCUGGUAGUUCUUCAAGGC against LINC00238	0.0623
UUCUUGAUCAUCAUUCACC against SLC7A6OS	0.569
AUAGGCAAGAGUGACAAGC against CNGB3	0.169
AAACUUCCUAUUAUCGACC against SPRED2	-0.704
UUCUUCAACCUUGAGGCGG against SNAPC5	0.755
UGCCUUUGGAGGAUCUGCG against HLA-F	-0.923
ACCAUUGUCAUUGCCUUGC against 1-Mar	-1.24
UCUUGAUAAGAGACCAGCU against PRR3	0.373

Sequence	seed-corrected z-score
UAUAAGUUUCCUCCCAUGC against TM6SF1	0.269
UAUGGACCCAUCAUACUGG against CADM4	0.833
UUCCUAAUACCACAAUUGC against NKIRAS1	-0.00171
UCAGGGUAUUCAUUGGUGC against INCA1	-3.45
UGGUCAAUCUGUUCAAUGG against C16orf70	-13.9
UUUCAUCCUAGAAACUCCC against SLC45A3	0.412
UAUCCUUCAACCAUUCUGG against DYX1C1	0.0057
UGGUCUGCAAAGGUAAUGC against PLRG1	0.251
AGCUUGUACAGUGUUAUCC against PTPN4	-2.22
UGGUGGUCCACCUUGUUAG against F13A1	-1.25
AUUGGAUCAGUGGAGCUCU against SPANXN4	0.397
UUGAAGUUCAUUAGUCUCC against AK5	-0.322
UCAACCUUUACUGAAGGCC against ARNTL	-0.133
ACCUUGACCACACUUAUUU against VSTM2L	-1.03
AAGGUAACCAGCUCGAUGG against RPL7AP27	-0.369
AAAUUCGUAAGCUCUGUGG against C2orf70	1.37
AUAAGAUACCUCUCUAUUC against NXPE1	-3.1
UAACGAUACAUUUGCUUGG against SGIP1	0.118
ACAAUUUCAAGCUCCUGUC against MAGOHB	-1.58
AUUAUGAGCAUGCAGGUUC against ANKRD6	1.1
UUCUGUCCAAUUGUCGCUG against JTB	-0.0311
UCUUCUUUAGUCUUCCUGC against STMND1	-1.04

Sequence	seed-corrected z-score
UACAUAGCAAACAUGACCG against ATL2	-0.859
AAUGAAUCAAAUGUAACGG against PNPT1	-0.376
UGGUUUUGUACACCUGCUG against TNP2	-0.158
AUCGUGAAGAGAUACUCCG against MAPKBP1	0.318
UAUUUCACGUCGAUAGAGC against TMEM106B	-2.63
UGAACUCCUCUGCAUAUUC against HLA-F	0.183
UAGGUUAUGAAAUUAAUCA against MAP6D1	-2.45
UCUUUAUCUAGAGGCAUUC against LOC728040	-2.35
UUAGCAUCUGCAGCAUUCU against RBMY2DP	-0.255
UUCAUGUCGAUAACUGUGG against KCNJ15	-0.324
UUCGUUCACGGCUAUGACC against CHL1	0.202
UAUCUUGCUGGUGUGUGUG against MAX	-0.878
ACAUCAUCCACUUCGUUCC against UNC93B1	-3.19
UUUCGUAAUAUGCGGCCUC against ASPA	-0.032
UCACAUGCAUCAAUUUUCG against NDUFB5	0.331
UUCACAACAGGGUGGAGCC against FAM110A	-0.481
UACUCGGUAAAUGUACUGG against ADH7	0.328
AAAGUAGUCACCUGGACCA against ODF3	-2.14
UGCUGUUAGUUUGUGAUGC against LOC729254	0.247
UAAAUGACAGAAGCCGUUG against SUCLG1	-0.0373
UUGGUAGAUAUGAUCUUCG against TCEA3	0.375
UAGACAUACAUUGAACUCC against SPINK6	1.21

Sequence	seed-corrected z-score
UCAUCGUCUACUUCCAUUG against BPTF	-1.63
UCUUGGUCCUCUGGCAGUC against TMEM116	-0.118
UACCCAUAUAUUUAAAGCC against PQLC3	0.395
UUUGUUGUAGUCACAUUCC against S100A3	-1.11
AAACUGUGAAGCGUAAGUG against FAM188B	-4.34
UGUACUUUGGAACUAGUCC against ENKUR	0.00323
UCUGCUUGUAGUGAAAGUC against DUSP9	-3.42
AAAAGGACUAUGUACAGCC against SNRPB	-3.37
UUCAGAUGUCCGUCUAUGC against ABLIM3	0.714
UGACGUACCUAUCCACUGC against MC5R	-0.731
ACUGUUCCCAACAAGGUCC against UBXN4	1.66
UAUCUAACUUCUGUCCCGC against HCCS	0.00186
UUGCAUUUUCAGGUACUUG against RDH5	-0.555
UGUCAGUAUAGCACAGAUC against EFTUD2	-2.05
UGAUAUAUGAAUUGGAGUC against CDKN3	-0.146
UAAUGUACUCGUCACACCU against BICD2	-2.89
UUGGGUUUCGGACCUCUCU against CBX7	0.219
UUCAAUUCUACUGAUCAUC against CSNK1A1	0.146
AAGUGGAACCGAUACUUCC against SPDYE14P	-0.205
UGCUUAGCUUCUUUAACCC against PLIN2	0.638
AUCUAUUAUGGUUUCGAUC against BAZ1B	-0.12
AUUCUUAAACGUGAUUUCC against NICN1	0.117

Sequence	seed-corrected z-score
UCUGUUCGAUCAUCCGUGC against ACP6	-0.281
UCUGCGACAUUCCUCAUAG against XPO1	-0.546
UACAGUUCCUCAAUGUUCA against IL1F10	1.27
UCCUUUUCCACGACCAUCG against CCR2	-1.29
UUCAUUAAGAAGCACCUGG against NDFIP2	0.91
UAGAGGCACCGAGUCAACG against DBF4B	0.153
UUGGGAUUAACACUUGUGA against LINC00851	-2.42
UUUGAUUUGGUUGUGACCC against ZYX	-0.301
AAACUAAUGAAAUAGUGCC against GPR39	-0.0661
AUAUAGGAUCUUAUUGUGC against B4GAT1	-0.205
UGACAAAUCACUGUAUGUC against ZIM2	-0.582
AGCAUUACAACUAAAAUCC against ZSCAN10	-3.27
CUGCUUCUGAGCGUUUGCG against MED14OS	-2.09
UCAGCGAACAUGUCCAGGG against CD2BP2	0.587
UCUUGGUCAGGUUUCCUCG against MUSTN1	-0.107
CUUUCAGCGUGGCUGUUCC against C6orf132	-4.94
UUCCAUAUUUAUUAGAGCC against PURG	1.54
UAAGUUGCAUGCCUGGUCA against RIMKLA	-3.91
UCCUGGAUUGGGAAGGUGC against C9orf172	-0.383
UGGAGAGUAUGGGUAGUCG against CDC34	-1.87
UGAGCAUCCAUGCUGGGUA against ZNF688	0.0175
UGCUCCAUCACAAAGGCGG against FN3K	1.15
